Columns and labels:
[1] = tested on: Vero E6 infected with SARS-CoV-2; assay: morphology score (similarity to uninfected cells); higher = more like uninfected cells; conditions: 24 h
[2] = tested on: Vero E6 infected with SARS-CoV-2; assay: SARS-CoV-2 infection rate relative to infected DMSO; higher = more infection, active = 60 or less; conditions: 24 h

| Compound | morphology score [1] | SARS-CoV-2 infection rate [2] |
| --- | --- | --- |
| CC(=O)OC/C=C(C)/C=C/C=C(C)/C=C/C1=C(C)CCCC1(C)C [retinyl-acetate] (10 µM) | -0.227 | 113% (inactive) |
| CC[C@]1(O)C[C@H]2CN(CCc3c([nH]c4ccccc34)[C@@](C(=O)OC)(c3cc4c(cc3OC)N(C=O)[C@H]3[C@@](O)(C(=O)OC)[C@H](OC(C)=O)[C@]5(CC)C=CCN6CC[C@]43[C@@H]65)C2)C1 [Vincristine (sulfate)] (10 µM) | -0.036 | 101% (inactive) |
| CC(C)(S)C(N)C(=O)O (stereo in doubt) [penicillamine-(racemic)] (10 µM) | 0.0971 | 100% (inactive) |
| CC(C)C[C@H](NC(=O)CNC(=O)[C@H](Cc1ccc(O)cc1)NC(=O)[C@H](CO)NC(=O)[C@H](Cc1c[nH]c2ccccc12)NC(=O)[C@H](Cc1cnc[nH]1)NC(=O)[C@@H]1CCC(=O)N1)C(=O)N[C@@H](CCCNC(=N)N)C(=O)N1CCC[C@H]1C(=O)NCC(N)=O [gonadorelin] (10 µM) | -0.182 | 104% (inactive) |
| COC(=O)[C@H](CC(C)C)NC(=O)c1ccc(NC[C@@H](N)CS)cc1-c1cccc2ccccc12 (10 µM) | -0.445 | 115% (inactive) |
| CC(C)(O)CC[C@@H](O)[C@](C)(O)[C@H]1CC[C@@]2(O)C3=CC(=O)[C@@H]4C[C@@H](O)[C@@H](O)C[C@]4(C)[C@H]3CC[C@]12C [20-hydroxyecdysone] (10 µM) | 0.0401 | 108% (inactive) |
| COc1ccc(C2(O)CCC(N3CC[C@@H](NC(=O)CNC(=O)c4cccc(C(F)(F)F)c4)C3)CC2)cn1 (stereo partly drawn) (10 µM) | -0.0197 | 105% (inactive) |
| COc1cc(NS(=O)(=O)c2ccc(N)cc2)nc(OC)n1 [sulphadimethoxine] (10 µM) | -0.00223 | 103% (inactive) |
| O=C(O)C(Cc1ccccc1[N+](=O)[O-])=NNc1nc(-c2ccc(Cl)c(Cl)c2)cs1 (10 µM) | 0.23 | 102% (inactive) |
| CCN1CCN(c2ccc(Nc3cc(N(C)C(=O)Nc4c(Cl)c(OC)cc(OC)c4Cl)ncn3)cc2)CC1 (0.833333 µM) | -0.0528 | 117% (inactive) |
| O=S(=O)(/N=C/c1c(O)ccc2ccccc12)c1cccs1 (10 µM) | 0.103 | 98.5% (inactive) |
| CC(C)(C)C[C@@H]1N[C@@H](C(=O)N[C@H]2CC[C@H](O)CC2)[C@H](c2cccc(Cl)c2F)[C@]12C(=O)Nc1cc(Cl)ccc12 (10 µM) | -0.042 | 113% (inactive) |
| C=CCN1CC[C@]23c4c5ccc(O)c4O[C@H]2C(=O)CC[C@@]3(O)[C@H]1C5 (10 µM) | -0.209 | 114% (inactive) |
| COc1ccccc1Oc1c(NS(=O)(=O)c2ccc(C(C)(C)C)cc2)nc(-c2ncccn2)nc1OCCO [bosentan] (10 µM) | 0.0268 | 112% (inactive) |
| C[C@@H](NC(=O)[C@@H](N)Cc1ccc(O)cc1)C(=O)NCC(=O)N(C)[C@@H](Cc1ccccc1)C(=O)N[C@H](CO)CC[S+](C)[O-] (stereo partly drawn) (10 µM) | 0.111 | 112% (inactive) |
| COC(=O)[C@H](Cc1ccccc1)NC(=O)[C@@H](N)CC(=O)O [aspartame] (10 µM) | 0.172 | 106% (inactive) |
| CC(=O)Oc1c(C)cc(OCC(O)CNC(C)C)c(C)c1C (stereo not drawn) [metipranolol] (10 µM) | -0.0461 | 108% (inactive) |
| Cc1ccc(C)c(OCCCC(C)(C)C(=O)O)c1 [gemfibrozil] (10 µM) | -0.0506 | 98.5% (inactive) |
| COc1[nH]c2ccc(F)cc2c1C(=O)OCC1CCN(CCNS(C)(=O)=O)CC1 (10 µM) | 0.0361 | 106% (inactive) |
| c1ccc(Oc2cccnc2)cc1 (10 µM) | 0.0741 | 103% (inactive) |

| Compound | morphology score [1] | SARS-CoV-2 infection rate [2] |
| --- | --- | --- |
| CN(C)C(=O)COC(=O)Cc1ccc(OC(=O)c2ccc(NC(=N)N)cc2)cc1 [camostat-mesilate] (10 µM) | 0.0997 | 114% (inactive) |
| Cc1ccc(S(=O)(=O)NCl)cc1 [chloramine-T] (10 µM) | 0.043 | 104% (inactive) |
| Clc1cccc2c1CN(C1=NCCN1)C2 (10 µM) | 0.132 | 93.5% (inactive) |
| O=C1NC(=O)/C(=C/c2ccc(-c3ccc(F)cc3O)o2)S1 (10 µM) | 0.146 | 108% (inactive) |
| CCN(CC)CCNc1ccc(CO)c2sc3ccccc3c(=O)c12 [hycanthone] (0.833333 µM) | 0.244 | 82% (inactive) |
| O=C(O)/C=C\c1c[nH]cn1 [cis-Urocanic acid] (10 µM) | 0.143 | 104% (inactive) |
| OC1=c2ccccc2=C(NC2CCCCC2)/C1=C\c1ccccc1 (0.833333 µM) | 0.213 | 85.5% (inactive) |
| CN[C@@H](C)[C@H]1[C@H](O)C[C@@]2(C)[C@@H]3CC[C@H]4C(C)(C)[C@@H](NC)CC[C@@]45C[C@@]35CC[C@]12C [cyclovirobuxin-D] (10 µM) | 0.331 | 97% (inactive) |
| CCn1c(-c2nonc2N)nc2cncc(C(=O)N3CC[C@H](N)C3)c21 (0.833333 µM) | 0.488 | 87% (inactive) |
| O=[N+]([O-])c1c(Nc2cc(F)cc(Cl)c2)ccc2nonc12 (10 µM) | 0.097 | 94.5% (inactive) |
| O=C(O)COc1nn(Cc2ccccc2)c2ccccc12 [bendazac] (10 µM) | -0.0178 | 102% (inactive) |
| CCOC(=O)C1=C(COCCN)NC(C)=C(C(=O)OC)C1c1ccccc1Cl (stereo not drawn) [amlodipine] (10 µM) | 0.697 | 47% (active) |
| Cc1cccc(-c2[nH]c(CNc3ccccc3F)nc2-c2ccc3ncnn3c2)n1 (10 µM) | 0.295 | 109% (inactive) |
| COCCOC(=O)C1=C(C)NC(C)=C(C(=O)OC(C)C)C1c1cccc([N+](=O)[O-])c1 (stereo not drawn) [nimodipine] (10 µM) | 0.14 | 92% (inactive) |
| COc1cc(Br)c(S(=O)(=O)Nc2ccc(Cl)c(O[C@@H]3CCN(C)C3)c2)cc1OC (10 µM) | -0.105 | 102% (inactive) |
| CCNC(=O)/C=C/c1cccc(Br)c1 [cinromide] (10 µM) | 0.135 | 96% (inactive) |
| CC1(C)CC(=O)c2c(C(F)(F)F)nn(-c3ccc(C(N)=O)c(N[C@H]4CC[C@H](O)CC4)c3)c2C1 (10 µM) | 0.196 | 102% (inactive) |
| O=C(COc1cccc2c(=O)[nH]ccc12)c1ccccc1 (10 µM) | 0.0752 | 87% (inactive) |
| O=C(c1cccc(Cl)c1F)N1CCN(Cc2cccc(Nc3nccs3)n2)CC1 (0.833333 µM) | 0.202 | 107% (inactive) |
| O=C(O)CC[C@H]1CC[C@@](c2cc(F)ccc2F)(S(=O)(=O)c2ccc(Cl)cc2)CC1 (10 µM) | 0.0148 | 110% (inactive) |

| Compound | morphology score [1] | SARS-CoV-2 infection rate [2] |
| --- | --- | --- |
| C=CC(=O)Nc1cccc(Nc2nc(Nc3ccc(N4CCN(C(C)=O)CC4)cc3OC)ncc2C(F)(F)F)c1 [rociletinib] (10 µM) | -0.408 | 106% (inactive) |
| O=C(NO)C1(CS(=O)(=O)c2ccc(Oc3ccc(Cl)cc3)cc2)CCOCC1 (10 µM) | 0.0418 | 98.5% (inactive) |
| NCC(CC(=O)O)c1ccccc1 (stereo not drawn) [fenigam] (10 µM) | 0.256 | 89% (inactive) |
| CCOC(N)=O [urethane] (10 µM) | -0.0716 | 106% (inactive) |
| C[N+](C)(C)CC[N+]1(C)Cc2c(Cl)c(Cl)c(Cl)c(Cl)c2C1 [chlorisondamine-diiodide] (10 µM) | 0.224 | 90.5% (inactive) |
| COc1cc(N2CCN(C)CC2)ccc1Nc1nccc(-c2cn(C)c3cnccc23)n1 (0.833333 µM) | 0.377 | 100% (inactive) |
| Cc1cc(-c2nc(C(=O)Nc3cn(C4CCOCC4)nc3C(N)=O)co2)ccn1 (10 µM) | -0.166 | 118% (inactive) |
| Cc1ccc2c(c1)=C(c1ccccc1)C(C1=NN(C(=O)CCC(=O)O)C(c3ccc(Br)cc3)C1)C(=O)N=2 (stereo not drawn) (10 µM) | -0.085 | 104% (inactive) |
| Cc1ccc(-n2nc(C(C)(C)C)cc2NC(=O)Nc2ccc(OCCN3CCOCC3)c3ccccc23)cc1 [doramapimod] (10 µM) | 0.482 | 86% (inactive) |
| N#C/C(=C\c1ccc(O)c(O)c1)C(=O)NCCCCc1ccccc1 (0.833333 µM) | 0.167 | 89.5% (inactive) |
| Oc1cccc(-c2c3nc(c(-c4cccc(O)c4)c4ccc([nH]4)c(-c4cccc(O)c4)c4nc(c(-c5cccc(O)c5)c5ccc2[nH]5)CC4)C=C3)c1 [temoporfin] (0.833333 µM) | -0.0311 | 111% (inactive) |
| CN1C(CCl)Nc2cc(Cl)c(S(N)(=O)=O)cc2S1(=O)=O (stereo not drawn) [methyclothiazide] (10 µM) | 0.0153 | 104% (inactive) |
| COc1cc(C[C@@H](CO)[C@H](CO)Cc2ccc(O)c(OC)c2)ccc1O [secoisolariciresinol-(-)] (10 µM) | -0.0638 | 109% (inactive) |
| COc1cccc(OC)c1C(=O)N[C@@H]1C(=O)N2[C@@H]1SC(C)(C)[C@@H]2C(=O)O [methicillin] (10 µM) | -0.0574 | 112% (inactive) |
| Nc1ccncc1N [amifampridine] (10 µM) | 0.0643 | 92% (inactive) |
| COc1ccccc1N1CCN(CCCCNC(=O)c2ccc(-c3ccc(C(C)=O)cc3)cc2)CC1 (10 µM) | -0.218 | 113% (inactive) |
| O=C(O)C1=CCCNC1 [guvacine] (10 µM) | 0.2 | 93% (inactive) |
| CCCc1c2oc(C(=O)O)cc(=O)c2cc2c(=O)cc(C(=O)O)n(CC)c12 [nedocromil] (10 µM) | -0.0269 | 110% (inactive) |
| Cc1cc(C)c2nc(-c3ccccn3)cc(C(=O)Nc3ccc(S(=O)(=O)Nc4onc(C)c4C)cc3)c2c1 (10 µM) | -0.319 | 97% (inactive) |
